Measured values as given in PubChem BioAssay (NCI).
Compounds without any hit were thinned out: in the full panel of roughly 83,000, 20% have a hit.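 Activity criterion: percent growth below 10, measured after cells in 96-well plates were exposed to a single compound concentration for 48 hours.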 The source made the active and inactive calls.

Tested on: COLO 205 colon
Experiment: NCI-60 one-dose screen, 48 h (100 = growth as untreated, 0 = no growth, -100 = all killed)
Conditions: 10 µM unless noted
Protocol: Cells are grown in 96 well plates and exposed to the test compound for 48 hours. Compounds are tested at a single concentration, which is 10^-5 M for most compounds. The reported endpoint is percent growth (GI% or GIPRCNT), where numbers from 0 - 100% represent growth inhibition, and numbers from -100% - 0 represent cell death. For example, a value of 40 represents 60% growth inhibition. A value of 0 means no net growth occurred over the course of the experiment. A value of -40 indicates 40% of cells at the beginning of the experiment died by the end of the experiment. A value of -100 means all cells are dead at the end of the experiment.
NCI-60 Human Tumor Cell Lines Screen was performed using the standard one-dose NCI protocol, which is described in more detail at https://dtp.cancer.gov/discovery_development/nci-60/default.htm.
Compounds with GIPRCNT values below 10 were considered active. Activity score was based on GIPRCNT using the following formula: […]
Score is 0 for GIPRCNT values of 100 or above, 50 for GIPRCNT values of 0, and 100 for GIPRCNT values of -100.

SMILES	growth
O=C(NCCN1CCOCC1)OCc1ccc2c(Cl)cc(Cl)c(O)c2n1	109% (inactive)
c1ccc(Cn2cc3c(c2-c2ccccc2)CCc2cnoc2-3)cc1	80.5% (inactive)
CCn1cc(C(=O)N/N=C/c2cccc(F)c2)c(=O)c2cc(F)c(N3CCNC(C)C3)c(F)c21 (stereo not given)	17.5% (inactive)
CCN(CC)CCN1C(=O)c2c(c3c4ccccc4[nH]c3c3ccc4ccccc4c23)C1=O	78.7% (inactive)
COc1ccc(CNc2ccc3nc(NC(=O)CN4CCCCCC4)sc3c2)cc1	82.4% (inactive)
COC1C(O)CC(OC2CC(OC3CC(O[C@@H]4C(=O)c5c(cc6cc(OC7CC(OC8CC(O)C(O)C(C)O8)C(O)C(C)O7)c(C)c(O)c6c5O)CC4[C@H](OC)[C@@H](O)C(C)=O)OC(C)C3O)OC(C)C2O)OC1C (stereo not given in full)	-21.3% (active)
CCCN(CCSSCCNc1nc(N(C)O)nc(N(C)O)n1)c1nc(N(C)O)nc(N(C)O)n1	24.2% (inactive)
COc1ccc2cc(C(=O)N3CCC([C@@H](C)C(=O)NCc4ccc5c(c4)OCO5)CC3)[nH]c2c1	88.5% [50 µM] (inactive)
COC(=O)c1sccc1-c1cc(O)c(C(=O)Nc2ccccc2)s1	102% (inactive)
CC(=O)c1c(Nc2cccc(F)c2)[nH]c2c(Cl)cc(Cl)c(Cl)c2c1=O	-63.4% (active)
O=C(Nc1ncc(Cc2ccccc2)s1)c1sc2ccccc2c1Cl	16.8% (inactive)
O=S(=O)(Nc1cc(F)cc(F)c1)c1ccc(-c2cnc(C3CC3)o2)cc1	40.1% (inactive)
Cc1ncc(C(=O)Nc2ccc(CN3CCN(C)CC3)c(C(F)(F)F)c2)cc1C#Cc1cnc(N)c2ccc(C#N)cc12	5.29% (active)
CCn1cc(C(=O)O)c(=O)c2cc(F)c(N3CCN(CC(=O)Nc4ccccc4)C(C)C3)c(F)c21 (stereo not given)	106% (inactive)
COc1cc2c(cc1-c1c(C)noc1C)ncc1nc(CN3CCOCC3)n([C@H](C)COC(F)F)c12	14.7% (inactive)
Oc1c(I)cc(I)cc1CN(Cc1ccccn1)Cc1ccccn1	16% (inactive)
Cc1cc(O)c(=O)cc2c1C[C@H]1CC(C)(C)/C=C/C[C@]3(C)Oc4cc(=O)c(O)cc(C)c4C[C@H]3C[C@H](O)[C@@]1(C)O2	-14.7% (active)
CN(C)CCCn1c2c(c3ccncc3c1=O)C(=O)c1ccccc1-2	10.6% (inactive)
O=C(Nc1nc(Cl)nc(Nc2ccc(N3CCOCC3=O)cc2)n1)c1ccc(Cl)s1	97.3% (inactive)
COc1ccc(C2CC(c3ccccc3)=NN2C(=O)c2cc(OC)c(OC)c(OC)c2)cc1O (stereo not given)	71% (inactive)

SMILES	growth
CC(=O)O[C@H]1CC[C@]2(C)[C@H]3CC=C4[C@@H]5CC(C)(C)CC[C@]5(C(=O)N5CCN(CCC#N)CC5)CC[C@@]4(C)[C@]3(C)CC[C@H]2C1(C)C	21.1% (inactive)
Clc1ccc(Nc2ncc(Cc3cccc(Cl)c3Cl)s2)cc1	104% (inactive)
CC[C@H](Nc1nc(N)nc(C)c1C#N)c1nc2cccc(CN(C)c3ncc(C(=O)NO)cn3)c2c(=O)n1-c1ccccc1	-55.8% (active)
COC(=O)c1c(C)nc(C)c2c1C(=O)C=C(NCc1ccccc1)C2=O	78.5% (inactive)
C/C(=N\Nc1ccccc1)c1ccc(NC2=CC(=O)c3ccccc3C2=O)cc1	88.2% (inactive)
CC1(C)N=C(N)N=C(N)N1c1cc(Cl)ccc1Cl	87.5% (inactive)
CN(C)CCCNC(=O)c1cncnc1Nc1ccc2c(ccn2Cc2cccc(F)c2)c1	84.6% (inactive)
Cc1ccc2c(c1)sc1nc(-c3c[nH]c4ccccc34)c(Nc3ccccc3)n12	107% (inactive)
COc1ccc(C(=O)/C=C/c2ccccc2)cc1S(N)(=O)=O	98.2% (inactive)
COCCn1cc(-c2nc(-c3cc4cccnc4n3C)cs2)c2ccccc21	11.9% (inactive)
COc1ccc(C2[C@@H](Cl)C(=O)N2c2cc(OC)c(OC)c(OC)c2)cc1Cl (stereo not given in full)	-50.2% (active)
Cc1nn(-c2ccc([N+](=O)[O-])cc2)c2ncnc(N/N=C/c3ccccc3O)c12	1.21% (active)
CCCCO[C@@H]1C=C2[C@H]3CC(C)(C)C(=O)C[C@]3(C(=O)O[C@@H]3O[C@H](CO[C@@H]4O[C@H](CO)[C@@H](OC5OC(C)C(O)C(O)C5O)[C@H](O)[C@H]4O)[C@@H](O)[C@H](O)[C@H]3O)CC[C@@]2(C)[C@]2(C)CC[C@H]3C(C)(C)C(=O)CC[C@]3(C)[C@@H]12 (stereo not given in full)	97.2% (inactive)
COC(=O)[C@@]1(C)CC[C@]2(C)CC[C@]3(C)C4=CC=C5C(=CC(=O)C(O)=C5C)[C@]4(C)[C@@H](O)C[C@@]3(C)[C@@H]2C1	12.8% (inactive)
Clc1ccc(-c2cc(-c3ccccc3)nc(N3CCN(CCCNc4ccnc5cc(Cl)ccc45)CC3)n2)cc1	-54.2% (active)
COc1c2c(cc3c1C(=O)N[C@@H]1[C@@H](O)[C@@H](O)[C@H](O)C[C@@H]31)OCCO2	103% (inactive)
CN(C)Cc1cc(C(C)(C)C)cc(Br)c1O	102% (inactive)
Cc1ccc(S(=O)(=O)c2nc(-c3ccccc3)oc2SCC(N)=O)cc1	111% (inactive)
Nc1nc2ccccc2c2c(=O)c3cc(Cl)ccc3sc12	114% (inactive)
COc1cc(OC)c2c(=O)c3c(CC=C(C)C)cc(OC)c(O)c3oc2c1	111% (inactive)
